Measurements reported in PubChem BioAssay (NCATS).
Results filed as inconclusive are left out. More than one record can exist for a structure, and the calls need not agree. The source made the active and inactive calls. Unless noted, the call rests on the fitted dose curve; in most records, active means well fitted curve in the direction sought with a large enough effect; inconclusive means small, poorly fitted or top-dose-only effect, or another doubt; inactive means no such curve, though single readings can be large; an effect the other way counts as inactive or inconclusive.

Experiments:
[1] = target: ATP-dependent 6-phosphofructokinase (Trypanosoma brucei brucei) (UniProt O15648); assay: qHTS Assay to Find Inhibitors of T. brucei phosphofructokinase: hit validation (AID 492961); further: potency means the concentration at half of the fitted maximal effect
Chain of ATP-dependent 6-phosphofructokinase (Trypanosoma brucei brucei) (O15648 whole entry, looked up): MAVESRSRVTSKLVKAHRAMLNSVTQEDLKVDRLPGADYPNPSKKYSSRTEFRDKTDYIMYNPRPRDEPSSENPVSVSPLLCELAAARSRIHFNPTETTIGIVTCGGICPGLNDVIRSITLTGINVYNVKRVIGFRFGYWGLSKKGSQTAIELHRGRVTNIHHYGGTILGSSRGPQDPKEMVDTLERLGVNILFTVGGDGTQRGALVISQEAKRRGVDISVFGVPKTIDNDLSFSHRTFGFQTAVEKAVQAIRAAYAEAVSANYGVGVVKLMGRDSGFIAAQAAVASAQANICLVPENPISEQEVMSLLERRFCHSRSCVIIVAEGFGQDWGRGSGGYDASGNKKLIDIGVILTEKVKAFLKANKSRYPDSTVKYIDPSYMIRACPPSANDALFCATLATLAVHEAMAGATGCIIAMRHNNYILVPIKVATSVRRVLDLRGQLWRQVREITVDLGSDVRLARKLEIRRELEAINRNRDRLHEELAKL
Summary of the method: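 Measures ADP output of PFK (1.25 nM) at 0.1 mM ATP, 0.5 mM F6P, pH 8.0 TEA buffer with 5 mM MgCl2. No-enzyme wells define full inhibition; uninhibited enzyme wells define zero.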

[2] = target: Luciferin 4-monooxygenase (Photinus pyralis) (UniProt P08659); assay: Biochemical firefly luciferase enzyme assay for NPC (AID 624030);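 further: purified P. pyralis luciferase at 10 nM with luciferin and ATP substrate; 0% = DMSO and -100% = full luciferase inhibition by PTC124 control; nearly all actives have a fitted effect of over 70% in size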
Chain of Luciferin 4-monooxygenase (Photinus pyralis) (P08659 whole entry, looked up): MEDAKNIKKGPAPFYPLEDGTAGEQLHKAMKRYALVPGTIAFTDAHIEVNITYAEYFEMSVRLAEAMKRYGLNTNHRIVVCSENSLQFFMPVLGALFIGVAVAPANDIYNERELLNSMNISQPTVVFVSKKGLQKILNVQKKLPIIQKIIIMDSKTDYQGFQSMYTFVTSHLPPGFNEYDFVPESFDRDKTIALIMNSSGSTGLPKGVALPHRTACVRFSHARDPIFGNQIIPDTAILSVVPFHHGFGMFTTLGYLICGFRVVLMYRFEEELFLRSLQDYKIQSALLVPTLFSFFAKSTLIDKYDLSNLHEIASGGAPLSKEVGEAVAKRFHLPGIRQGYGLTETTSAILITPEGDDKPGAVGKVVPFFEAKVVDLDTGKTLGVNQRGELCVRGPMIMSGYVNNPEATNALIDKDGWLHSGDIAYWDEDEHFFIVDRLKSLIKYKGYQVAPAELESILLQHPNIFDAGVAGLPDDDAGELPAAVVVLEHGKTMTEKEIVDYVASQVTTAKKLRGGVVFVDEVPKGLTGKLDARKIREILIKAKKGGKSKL
Summary of the method: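 Direct inhibition of firefly luciferase enzyme (10 nM final, 50 mM Tris Acetate) assessed by luminescence within 5 minutes. Percent activity scaled between DMSO and PTC124 positive control, with concentration-effect curves classified by fit quality and response.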

[3] = qHTS profiling for inhibitors of Plasmodium falciparum proliferation (AID 504749); further: potency means the concentration at half of the fitted maximal effect;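 on activity, negative = inhibition: 0% = DMSO vehicle and full inhibition = artemisinin control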; on all read-outs here: nearly all actives have a fitted effect of over 60% in size; settings: P. falciparum in erythrocytes, SYBR Green DNA, 72 h; for activity, negative = inhibition: at 28.7 µM (top of the series)
Summary of the method: (§1)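 Three-day growth assay of blood-stage parasites in erythrocytes (0.3% parasitemia, 2.5% hematocrit) at 37 C, 5% CO2, quantified by SYBR Green DNA staining after overnight detergent lysis.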

AA1029 = assay: as above; settings: P. falciparum in erythrocytes, SYBR Green DNA, 72 h; series mostly up to 28.7 µM
Summary of the method: as §1

CP185 = assay: as above; settings: P. falciparum in erythrocytes, SYBR Green DNA, 72 h; series mostly up to 28.7 µM
Summary of the method: as §1

CP192 = assay: as above; settings: P. falciparum in erythrocytes, SYBR Green DNA, 72 h; series mostly up to 28.7 µM
Summary of the method: as §1

CP211 = assay: as above; settings: P. falciparum in erythrocytes, SYBR Green DNA, 72 h; series mostly up to 28.7 µM
Summary of the method: as §1

CP238 = assay: as above; settings: P. falciparum in erythrocytes, SYBR Green DNA, 72 h; series mostly up to 28.7 µM
Summary of the method: as §1

CP262 = assay: as above; settings: P. falciparum in erythrocytes, SYBR Green DNA, 72 h; series mostly up to 28.7 µM
Summary of the method: as §1

CP269 = assay: as above; settings: P. falciparum in erythrocytes, SYBR Green DNA, 72 h; series mostly up to 28.7 µM
Summary of the method: as §1

CP286 = assay: as above; settings: P. falciparum in erythrocytes, SYBR Green DNA, 72 h; series mostly up to 28.7 µM
Summary of the method: as §1

CP315 = assay: as above; settings: P. falciparum in erythrocytes, SYBR Green DNA, 72 h; series mostly up to 28.7 µM
Summary of the method: as §1

CP329 = assay: as above; settings: P. falciparum in erythrocytes, SYBR Green DNA, 72 h; series mostly up to 28.7 µM
Summary of the method: as §1

Dd2 = assay: as above; settings: P. falciparum in erythrocytes, SYBR Green DNA, 72 h; series mostly up to 28.7 µM
Summary of the method: as §1

ECU = assay: as above; settings: P. falciparum in erythrocytes, SYBR Green DNA, 72 h; series mostly up to 28.7 µM
Summary of the method: as §1

FAB9 = assay: as above; settings: P. falciparum in erythrocytes, SYBR Green DNA, 72 h; series mostly up to 28.7 µM
Summary of the method: as §1

JCK = assay: as above; settings: P. falciparum in erythrocytes, SYBR Green DNA, 72 h; series mostly up to 28.7 µM
Summary of the method: as §1

N140 = assay: as above; settings: P. falciparum in erythrocytes, SYBR Green DNA, 72 h; series mostly up to 28.7 µM
Summary of the method: as §1

PC49 = assay: as above; settings: P. falciparum in erythrocytes, SYBR Green DNA, 72 h; series mostly up to 28.7 µM
Summary of the method: as §1

[4] = S16 Schwann cell PMP22 intronic element beta-lactamase assay (AID 624044; calls by dose curve;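 further: 0% = DMSO and -100% = potassium clavulanate positive control; nearly all actives have a fitted effect of over 15% in size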); settings: S16 rat Schwann cells, PMP22 element beta-lactamase FRET, 24 h
Summary of the method: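 Rat S16 Schwann cells with beta-Lac driven by a PMP22 intronic element, compound-treated 24 h at 37 °C. LiveBLAzer FRET B/G read: 460 nm normalized to potassium clavulanate vs DMSO; 535 nm FRET as viability; concentration-effect curves classified.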

[5] = ratio activity, negative = inhibition: at 38.3 µM (top of the series)

CCC(C)C(N)C(=O)O (configuration not stated)
inactive: Potency [1] | Potency [2] | activity, negative = inhibition ([3]; parasite line B) -1.6% | Potency (AA1029) | Potency (CP185) | Potency (CP192) | Potency (CP211) | Potency (CP238) | Potency (CP262) | Potency (CP269) | Potency (CP286) | Potency (CP315) | Potency (CP329) | Potency (Dd2) | Potency (ECU) | Potency (FAB9) | Potency (JCK) | Potency (N140) | Potency (PC49)

OCC(O)C(O)C(O)C(O)CO (configuration not stated)
active: ratio activity, negative = inhibition [4, 5] 1.06%
inactive: Potency [1] | Potency [2] | ratio activity, negative = inhibition ([4]; at 38.3 µM (top of the series)) -3.36% | activity, negative = inhibition ([3]; parasite line B) 7.82% | Potency (AA1029) | Potency (CP185) | Potency (CP192) | Potency (CP211) | Potency (CP238) | Potency (CP262) | Potency (CP269) | Potency (CP286) | Potency (CP315) | Potency (CP329) | Potency (Dd2) | Potency (ECU) | Potency (FAB9) | Potency (JCK) | Potency (N140) | Potency (PC49)

CCC1OC(=O)C[C@@H](O)[C@H](C)[C@@H](OC2OC(C)CC(N(C)C)C2O)[C@@H](CC=O)C[C@@H](C)C(=O)/C=C/[C@]2(C)OC2C1C (some centres not stated)
inactive: Potency [1] | Potency [2] | Potency [4, 5] | Potency (FAB9) | Potency (JCK)
active: Potency (CP185) 2 µM | Potency (CP286) 1.12 µM | Potency (Dd2) 1 µM

O=C(O)c1ccccc1-c1c2ccc(=O)cc-2oc2cc(O)ccc12
inactive: Potency [1] | Potency [2] | Potency [4, 5] | Potency (CP269) | Potency (CP286) | Potency (CP315) | Potency (CP329)

NC(C(=O)O)C(O)c1ccc(O)c(O)c1 (configuration not stated)
active: Potency [1] 4.47 µM | Potency ([3]; parasite line A) 14.1 µM | Potency (N140) 12.6 µM
inactive: Potency [4, 5] | Potency (CP315) | Potency (JCK) | Potency (PC49)

Cc1cnc(NC(=O)C2C(=O)c3ccccc3S(=O)(=O)N2C)s1 (configuration not stated)
inactive: Potency [1] | Potency [4, 5] | activity, negative = inhibition ([3]; parasite line A) -14.2% | Potency (AA1029) | Potency (CP185) | Potency (CP192) | Potency (CP211) | Potency (CP238) | Potency (CP262) | Potency (CP269) | Potency (CP286) | Potency (CP315) | Potency (CP329) | Potency (Dd2) | Potency (ECU) | Potency (FAB9) | Potency (JCK) | Potency (N140) | Potency (PC49)

CC1=C(/C=C/C(C)=C\C=C\C(C)=C\C=C\C=C(C)\C=C\C=C(C)\C=C\C2=C(C)C[C@@H](O)CC2(C)C)C(C)(C)C[C@H](O)C1
active: Potency (AA1029) 12.6 µM | Potency (CP286) 11.2 µM | Potency (Dd2) 11.2 µM | Potency (ECU) 14.1 µM | Potency (N140) 7.08 µM | Potency (PC49) 7.08 µM
inactive: Potency [1] | Potency [2] | Potency [4, 5] | Potency (CP185) | Potency (CP192) | Potency (CP211) | Potency (CP238) | Potency (CP262) | Potency (CP269) | Potency (CP315) | Potency (CP329) | Potency (FAB9)

CCCCC(=O)OC1CCC2C3CCc4cc(O)ccc4C3CC[C@]12C (some centres not stated)
active: Potency (N140) 11.2 µM
inactive: Potency [1] | Potency [2] | Potency [4, 5] | activity, negative = inhibition ([3]; parasite line A) -29.6% | Potency (AA1029) | Potency (CP185) | Potency (CP192) | Potency (CP211) | Potency (CP238) | Potency (CP262) | Potency (CP269) | Potency (CP286) | Potency (CP315) | Potency (CP329) | Potency (ECU) | Potency (FAB9) | Potency (JCK) | Potency (PC49)

C=C1CCC(O)C/C1=C/C=C1\CCC[C@]2(C)[C@@H]([C@H](C)/C=C/[C@H](C)C(C)C)CC[C@@H]12 (some centres not stated)
active: Potency (JCK) 0.708 µM
inactive: Potency [1] | Potency [2] | Potency [4, 5] | Potency (AA1029) | Potency (CP192) | Potency (CP211) | Potency (CP238) | Potency (CP262) | Potency (CP269) | Potency (CP286) | Potency (CP315) | Potency (CP329) | Potency (FAB9)

C[C@@H]1CC2[C@@H]3C[C@H](F)C4=CC(=O)C(Cl)=C[C@]4(C)[C@@]3(F)[C@H](O)C[C@]2(C)[C@@]1(O)C(=O)CO (some centres not stated)
inactive: Potency [1] | Potency [2] | Potency (CP192) | Potency (CP211) | Potency (CP262) | Potency (CP269) | Potency (CP286) | Potency (CP315) | Potency (CP329) | Potency (Dd2) | Potency (FAB9) | Potency (JCK) | Potency (PC49)

Cc1cncc(C(=O)O)[n+]1[O-]
inactive: Potency [1] | Potency [2] | Potency (CP192) | Potency (CP211) | Potency (CP262) | Potency (CP269) | Potency (CP286) | Potency (CP315) | Potency (CP329) | Potency (Dd2) | Potency (FAB9) | Potency (JCK) | Potency (PC49)

O=C(NC(CO)C(O)c1ccc([N+](=O)[O-])cc1)C(Cl)Cl (configuration not stated)
inactive: Potency [1] | Potency [2] | Potency [4, 5] | Potency (CP315) | Potency (ECU) | Potency (FAB9) | Potency (JCK) | Potency (PC49)
active: Potency (CP269) 3.01 µM | Potency (Dd2) 8.91 µM

O=C1Oc2ccccc2C(=O)C1C(CC(O)c1ccc(-c2ccc(Br)cc2)cc1)c1ccccc1 (configuration not stated)
inactive: Potency [1] | Potency [4, 5] | activity, negative = inhibition ([3]; parasite line A) -67.1% | Potency (AA1029) | Potency (CP185) | Potency (CP192) | Potency (CP211) | Potency (CP238) | Potency (CP262) | Potency (CP269) | Potency (CP286) | Potency (CP315) | Potency (CP329) | Potency (Dd2) | Potency (FAB9) | Potency (N140) | Potency (PC49)

C[C@H](CN1c2ccccc2Sc2cccnc21)N(C)C
inactive: Potency [1] | Potency [2] | Potency [4, 5] | activity, negative = inhibition ([3]; parasite line A) -16.9% | activity, negative = inhibition ([3]; parasite line B) -1.99% | Potency (CP262) | Potency (ECU) | Potency (FAB9) | Potency (PC49)
active: Potency (AA1029) 7.94 µM | Potency (CP185) 11.2 µM | Potency (CP238) 10 µM | Potency (CP286) 4.47 µM | Potency (Dd2) 4.47 µM | Potency (N140) 11.2 µM

Cc1cc(O)c2c(c1)OC1(C)CCC3C(C)(C)CCCC34COC2C14 (configuration not stated)
inactive: Potency [1] | Potency [2] | Potency [4, 5] | activity, negative = inhibition ([3]; parasite line A) -27.8% | Potency (CP192) | Potency (CP238) | Potency (CP286) | Potency (CP315) | Potency (CP329) | Potency (FAB9)
active: Potency (AA1029) 10 µM | Potency (N140) 12.6 µM
